CHT block: inhibitors of human choline transporter CHT | High affinity choline transporter 1 (Homo sapiens), Q9GZV3 | actives 0.86% (n = 310,000) | AID 488975, 2010 | B-score at 10 µM | CHT-expressing cells, membrane potential dye, choline response; stronger effect = lower value;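 active = B-score over 3 SD under the library average, and starting fluorescence ratio not unusually high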;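 also: choline stimulus applied at its EC90 after an EC20 pre-addition; B-score computed on integrated fluorescence ratio after choline addition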
CHT allo act: CHT positive allosteric modulators, primary screen, cell-based, membrane potential dye, choline EC20; High affinity choline transporter 1 (Homo sapiens), Q9GZV3; B-score at 10 µM; CHT-expressing cells; stronger effect = higher value; LV-AA mutant CHT in HEK293 cells; actives 0.49% (n = 310,000); AID 488977, 2010;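 active = initial fluorescence not abnormally high and integrated response B-score, plate-corrected, over 3 SD above library mean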
Kir21 inh: inhibitors of mouse Kir2.1 inward-rectifier potassium channel; HEK293-Kir2.1, FluxOR thallium flux fluorescence; stronger effect = lower value; B-score at 10 µM; AID 1672, 2009; actives 0.85% (n = 310,000); Inward rectifier potassium channel 2 (Mus musculus), P35561;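 active = fluorescence ratio B-score at or below minus 3 SD of library scores, with starting-brightness B-score within 2 SD, cut at about -4.2 in these data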;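 also: channel flux triggered by added potassium and thallium sulfate stimulus; B-score of peak minus minimum fluorescence over baseline after thallium stimulus; more negative B-score means stronger Kir2.1 block with less thallium influx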
Target sequence (P35561 whole entry, looked up): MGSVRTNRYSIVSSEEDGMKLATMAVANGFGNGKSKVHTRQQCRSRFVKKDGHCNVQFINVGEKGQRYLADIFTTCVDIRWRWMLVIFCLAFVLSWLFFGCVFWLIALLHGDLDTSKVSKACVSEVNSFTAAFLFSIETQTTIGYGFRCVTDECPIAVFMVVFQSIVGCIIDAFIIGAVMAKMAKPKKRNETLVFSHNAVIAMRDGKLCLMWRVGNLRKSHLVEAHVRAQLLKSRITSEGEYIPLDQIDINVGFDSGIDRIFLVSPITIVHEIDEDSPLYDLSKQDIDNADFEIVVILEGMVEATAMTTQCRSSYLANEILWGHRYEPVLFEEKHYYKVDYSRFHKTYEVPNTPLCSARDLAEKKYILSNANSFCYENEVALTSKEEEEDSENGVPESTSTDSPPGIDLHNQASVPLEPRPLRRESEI
H9c2 TAG inh: inhibitors of triacylglycerol accumulation, primary screen, cell-based, uHTS, fluorescence, H9c2; H9c2 cells, Nile Red lipid (TAG) fluorescence; cells loaded with 200 µM oleic acid; inhibition, % at 12.5 µM; actives 0.66% (n = 230,000);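 active = pattern-corrected inhibition of lipid staining of at least 50% with the nuclear-stain viability signal not falling by more than 50%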;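 also: 0% = DMSO wells and 100% = triacsin C control wells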
CHT inh conf: CHT inhibitors, confirmation, cell-based, membrane potential dye, duplicate. CHT-expressing cells, choline membrane potential dye; LV-to-AA substituted CHT, HEK293 cells. shares compounds with CHT block. AID 493221, 2011. actives 70% (n = 2,400). CHT activity remaining % of control (stronger effect = lower value), % at 10 µM;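 active = choline transporter activity left, mean of duplicates at 10 µM, below buffer-only control mean minus 3 SD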;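 also: depolarization triggered by choline at its EC90 following an EC20 pre-addition; 0% = hemicholinium-3 full block and 100% = buffer-only control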
HEK293 MPD ctr: membrane potential effects in parental HEK293, counter-screen for CHT inhibitor project, cell-based, membrane potential dye; shares compounds with CHT block; choline response; active = decrease or increase beyond buffer ±3SD; membrane potential ratio readout (active if shifted either direction beyond buffer ±3SD; no single direction) at 10 µM; actives 4% (n = 2,400); AID 493222, 2011;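 also: parental cells lack the transporter so any hit is non-specific; ratio is peak minus trough fluorescence over baseline after EC90 choline challenge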
Starred values were filed as active, the others as inactive; i = inactive; · = not tested or not shown. Shown are actives, neighbours in structure and some others; about 2% of the full set was active somewhere.

SMILES	CHT block	CHT allo act	Kir21 inh	H9c2 TAG inh	CHT inh conf	HEK293 MPD ctr
CCOc1ccc([N+](=O)[O-])cc1CNC1CCCCCCC1	i	i	-3.3	·	·	·
Cc1sc2nc(SCCN(C)C)n(-c3ccccc3)c(=O)c2c1-c1ccc(F)cc1	-5.92*	i	-0.14	·	26.2%*	i
O=[N+]([O-])c1cccc(CSc2nnc3ccccn23)c1	i	i	-1.53	-9.2	67.3%*	i
CCOC(=O)C1CCCN(C(=O)c2csc(-c3ccc4c(c3)CCO4)n2)C1 (configuration not stated)	-7.23*	i	-0.61	-5.5	56.5%*	i
COc1cc(/C=C2\SC(=S)N(NC(=O)c3ccccc3O)C2=O)ccc1O	i	i	-1.92	·	·	·
CCSC1=C(C#N)C(c2ccc(C)o2)CC(=O)N1 (configuration not stated)	i	i	-0.72	9.8	·	·
Cn1c(=O)c2cc(NC(=O)Cc3ccccc3F)ccc2n1C/C=C/c1ccccc1	·	·	·	4.8	·	·
O=C(Nc1ccc(S(=O)(=O)N2CCOCC2)cc1)c1ccc([N+](=O)[O-])cc1Cl	-7.44*	i	1.24	·	30.7%*	i
CCOC(=O)c1ccc(NC(=S)NNC(=O)C2(C)CC2(Cl)Cl)cc1 (configuration not stated)	-6.68*	i	1.3	·	i	i
O=[N+]([O-])c1ccc(S(=O)(=O)Nc2nc(-c3ccccc3)cs2)cc1	-5.6*	i	0.91	·	58.2%*	i
CCN(CC(=O)NCc1ccc(F)cc1)C(=O)c1ccc(C(=O)c2ccccc2)cc1	-5.75*	i	-1.71	·	i	i
Cn1nnnc1SCCNCc1cc(Cl)ccc1OCc1ccccc1	i	i	-2.07	·	·	·
Cc1c(NC(=S)NC(=O)c2ccccc2Br)c(=O)n(-c2ccccc2)n1C	i	i	-0.84	·	·	·
CCOC(=O)c1c(CSc2ccccc2)n(C)c2ccc(O)c(CN3CCN(C)CC3)c12	-7.63*	i	-4.88*	25.6	31.4%*	i
CCN(CC)CCNC(=O)c1ccc(NC(=O)Cc2ccc(OC)c(S(=O)(=O)N3CCOCC3)c2)cc1	·	·	·	1.6	·	·
C#CCNC(=O)c1ccc2sc([C@H]3C[C@H](O)[C@@H](CO)O3)nc2c1	·	·	·	-5.7	·	·
CC1=N/C(=C\c2ccc(OC(C)C)cc2)C(=O)N1c1ccc(C(=O)O)cc1	i	i	0.24	·	·	·
Oc1cccc(C(O)CNCc2ccc(OCc3ccc(Cl)cc3Cl)cc2)c1 (configuration not stated)	-5.63*	i	-1.87	-18.3	69.0%*	i
OCCN1CCN(c2ncnc3scc(-c4ccc(F)cc4)c23)CC1	-5.65*	i	-0.3	-17.0	33.1%*	i
Cc1ccc2c(c1)N(CC(=O)NC1CCC(C)CC1)C(=O)CO2 (configuration not stated)	-5.87*	i	-0.02	10.1	i	i
CN(Cc1ccccc1)C(=O)COC(=O)COc1ccc(Cl)cc1	·	·	·	-1.2	·	·
CC(C)c1ccc2c(c1)C1(NN=C(c3ccccc3)S1)C(=O)N2 (configuration not stated)	-6.56*	i	0.95	24.4	56.1%*	i
O=C(CNC(=O)c1ccc(Cl)cc1Cl)OCC(=O)c1ccc2c(c1)OCCO2	-6.67*	i	1.32	2.7	66.1%*	i
Brc1cnc(OCc2ccccc2)nc1OCc1ccccc1	·	·	·	-32.5	·	·
COc1ccccc1NS(=O)(=O)c1ccc(C)c(C(=O)NC2=NCCS2)c1	·	·	·	3.1	·	·
SMILES	CHT block	CHT allo act	Kir21 inh	H9c2 TAG inh	CHT inh conf	HEK293 MPD ctr
O=C(CCCSc1nc2ccccc2s1)NC1=NCCS1	-14.7*	i	0.91	·	4.3%*	i
NC(=O)CC(NC(=O)c1ccc(Br)cc1)c1ccc(N2CCN(c3ccccc3)CC2)c([N+](=O)[O-])c1 (configuration not stated)	i	i	0.63	9.8	·	·
CCCCN(CCCC)CCNC(=O)c1cn(CC)c2ccc(S(=O)(=O)N(C)C3CCCCC3)cc2c1=O	-7.07*	i	1.2	·	19.7%*	i
O=C1CN(C(=O)COC(=O)[C@@H]2CCCN2S(=O)(=O)c2ccc(Cl)cc2)c2ccccc2N1	·	·	·	-3.6	·	·
CN(Cc1ccccc1)C(=O)COC(=O)COc1ccc(C#N)cc1	-5.27*	i	1.83	·	64.7%*	i
O=C(C1CCCN(c2ncnc3c2nc2n3CCCCC2)C1)N1CCN(c2ccc(F)cc2)CC1 (configuration not stated)	-8.03*	i	-0.31	·	36.8%*	i
CCn1cc(C(=O)N2CCCC2)c(=O)c2cc(S(=O)(=O)N3CC(C)CC(C)C3)ccc21 (configuration not stated)	i	i	-1	·	·	·
Cc1[nH]n(-c2ccc([N+](=O)[O-])cc2)c(=O)c1C=NCCN1CCN(C(=O)C(C)C)CC1	i	i	-0.08	·	·	·
CC(C)CN1CCC(Oc2cccc(C(=O)NCCc3ccccc3)c2)CC1	-11.8*	i	-2.66	36.2	21.0%*	i
CN(C)C(CNC(=O)c1ccc2c(c1)S(=O)(=O)c1ccccc1C2=O)c1ccco1 (configuration not stated)	i	i	-0.98	8.7	·	·
Cc1ccccc1CNC(=O)Cn1ccc2cc(S(=O)(=O)N3CCCCCC3)ccc21	i	i	-1.01	·	·	·
O=c1[nH]c(=O)n(-c2ccc(F)cc2)c2c1C(C(F)(F)F)(C(F)(F)F)N=C(c1ccc(F)cc1)N2	-6.96*	i	0.65	·	54.3%*	i
COc1ccccc1-c1ccc(SCC(=O)NC2CCCC2)nn1	i	i	-0.55	1.8	·	·
COc1ccc(OCc2nnc(SCC(=O)Nc3ccccc3C#N)o2)cc1	i	i	0.06	·	·	·
Cc1nccn1CC1CCc2c(c3ccccc3n2C)C1=O (configuration not stated)	-6.66*	i	0.9	-9.9	7.4%*	i
CCCC(=O)Nc1ccc(NC(=O)c2ccccn2)cn1	i	i	-0.37	9.7	·	·
CC1CCCCC1NC(=O)c1ccc2c(c1)[nH]c(=O)n2C1CCCC1 (configuration not stated)	-9.85*	i	-1.28	17.7	40.0%*	i
Cn1c(CN2CCN(CCO)CC2)c(C#N)c2ccccc21	-5.28*	i	-6.97	-3.3	40.8%*	i
O=C(NC1CCCCC1)c1ccc(COc2ccccc2)o1	i	i	0	-35.1	·	·
CCn1c(=O)cc(OCC(=O)NC(C)c2ccc3c(c2)OCCO3)c2ccccc21 (configuration not stated)	-9.49*	i	0.3	-0.5	18.1%*	i
